aSyn tox rescue – rescues yeast growth from alpha-synuclein toxicity. AID 1347070. S. cerevisiae alpha-synuclein toxicity rescue, BacTiter-Glo growth, 24 h. 94,000 compounds, 0.02% hits. Potency, µM (doses to about 46.1 µM), hits mostly activators; active means well fitted activation curve with a large enough effect; further: 0% is about no effect
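Growth restoration measured by BacTiter-Glo luminescence after 24 hr at 30 deg C; alpha-synuclein yeast, raffinose-pregrown to mid-log, were added at OD600=0.02 in galactose medium onto pinned compounds.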
* = called active by the depositor. This is one part of a sample in which hits are shown more often than they occur. Potency means the concentration at half of the fitted maximal effect.

How did CCc1ccc(NC(=O)c2cc(S(=O)(=O)NC3CCCC3)ccc2F)cc1 do in these assays?
aSyn tox rescue: inactive

How did Cc1ccc(C2c3[nH]c4ccccc4c3CCN2C(=O)CSc2ccccc2)cc1 (stereo unspecified) do in these assays?
aSyn tox rescue: 14µM*

Results for O=C(Cn1cc(S(=O)(=O)Cc2ccc(F)cc2)c2ccccc21)NCc1ccccc1 ?
aSyn tox rescue: inactive

What do the screens show for `CCOC(=O)c1cc(S(=O)(=O)NCc2cccc(Cl)c2)[nH]n1`?
aSyn tox rescue: inactive

How did Cc1ccc2oc(=O)c3cc(C(=O)NCc4ccc(Cl)cc4)sc3c2c1 do in these assays?
aSyn tox rescue: inactive

Results for O=C(CSc1nc2c([nH]c3ccccc32)c(=O)n1-c1ccccc1)c1ccc(Cl)cc1 ?
aSyn tox rescue: inactive

What do the screens show for `Cc1cc(-c2ccc(S(=O)(=O)Nc3cccc(Cl)c3C)cc2)on1`?
aSyn tox rescue: inactive

How did N#Cc1ccc(OC(=O)c2cc(-c3ccc(Cl)cc3)on2)cc1 do in these assays?
aSyn tox rescue: inactive

What do the screens show for `Cc1ccn2c(Nc3ccc(C(C)C)cc3)c(-c3cccnc3)nc2c1`?
aSyn tox rescue: inactive

What do the screens show for `COc1ccc(C(=O)NCCn2cc(SCc3cc(C)ccc3C)c3ccccc32)cc1`?
aSyn tox rescue: inactive

Results for Cc1ccc(C2c3[nH]c4ccccc4c3CCN2C(=O)CSCc2ccc(F)cc2)cc1 (stereo unspecified) ?
aSyn tox rescue: 16µM*

How did CCN(CC)c1ccc(NC(=O)C2CCN(S(=O)(=O)c3c(C)noc3/C=C/c3ccccc3F)CC2)c(C)c1 do in these assays?
aSyn tox rescue: inactive

Results for CCOC(=O)c1cc(S(=O)(=O)N2CCN(c3ccc(C)cc3C)CC2)[nH]n1 ?
aSyn tox rescue: inactive

How did Cc1ccccc1CNCCSc1nnnn1-c1ccccc1 do in these assays?
aSyn tox rescue: inactive

How did COc1ccc(C)cc1NC(=O)C1COc2ccccc2C1 (stereo unspecified) do in these assays?
aSyn tox rescue: inactive

How did COc1ccc(Cl)cc1NC(=O)CSc1nc2c(oc3ccccc32)c(=O)n1Cc1ccco1 do in these assays?
aSyn tox rescue: inactive

Results for O=c1c2sc3ccccc3c2n(Cc2cccc(C(F)(F)F)c2)c(=O)n1Cc1ccc(F)cc1 ?
aSyn tox rescue: inactive

How did Cc1ccc(NC(=O)c2sc(-n3nc(C)c(Cc4ccc5c(c4)OCO5)c3C)nc2C)cc1C do in these assays?
aSyn tox rescue: inactive

What do the screens show for `CCOC(=O)c1cc(C)n(CC2CCC(C(=O)Nc3cccc(C(C)=O)c3)CC2)c1C` (stereo unspecified)?
aSyn tox rescue: inactive

Results for O=C(COCc1cc(-c2ccc3c(c2)OCO3)on1)Nc1cccc(O)c1 ?
aSyn tox rescue: inactive

Results for CCOc1ccc(N(CC)S(=O)(=O)N2CCCC(C(=O)Nc3cc(Cl)ccc3OC)C2)cc1 (stereo unspecified) ?
aSyn tox rescue: inactive

How did Cc1nn(CCC(=O)Nc2ccccc2Br)c(=O)c2nn(-c3ccccc3)c(C)c12 do in these assays?
aSyn tox rescue: inactive

How did COc1ccc(-c2cn3nc(N4CCC(C(=O)NCc5ccccc5F)CC4)sc3n2)cc1 do in these assays?
aSyn tox rescue: inactive

What do the screens show for `O=c1[nH]c(SCc2ccc(F)cc2)nc2c1CCCC2`?
aSyn tox rescue: inactive

How did CC(=O)c1ccc(NS(=O)(=O)c2cccc(S(=O)(=O)c3ccc(Cl)cc3)c2)cc1 do in these assays?
aSyn tox rescue: inactive

What do the screens show for `Cc1ccc(S(=O)(=O)Nc2ccc3nc(-c4ccc(F)cc4)oc3c2)cc1`?
aSyn tox rescue: inactive

What do the screens show for `COc1cccc(-c2cc(C(=O)Nc3c(C)nn(Cc4ccccc4Cl)c3C)no2)c1`?
aSyn tox rescue: inactive

Results for CCOc1ccc(C2c3[nH]c4ccccc4c3CCN2C(=O)CSc2ccccc2)cc1 (stereo unspecified) ?
aSyn tox rescue: inactive

What do the screens show for `O=S(=O)(Nc1ccc2nc(-c3ccc(F)cc3)oc2c1)c1ccccc1`?
aSyn tox rescue: 20µM*

What do the screens show for `COc1ccc(-c2nc3ccc(NS(=O)(=O)c4ccccc4)cc3o2)cc1`?
aSyn tox rescue: inactive

Results for Cc1ccc2sc(N3CCN(C(=O)C4COc5ccccc5O4)CC3)nc2c1C (stereo unspecified) ?
aSyn tox rescue: inactive

What do the screens show for `CCOC(=O)C1=C(CN2CCN(c3ccccc3F)CC2)NC(=O)NC1c1ccc(Cl)cc1` (stereo unspecified)?
aSyn tox rescue: inactive

How did Cc1ccccc1NC(=O)c1cccc2c(=O)c3c([nH]c12)CCCC3 do in these assays?
aSyn tox rescue: inactive

What do the screens show for `CC(C)c1ccc(Nc2c(-c3ccccc3O)nc3cnccn23)cc1`?
aSyn tox rescue: 22µM*

How did Cn1cc(S(=O)(=O)N2CCCCC2)cc1C(=O)NCc1ccc(Cl)cc1 do in these assays?
aSyn tox rescue: inactive

Results for CCOC(=O)Cn1c(=O)n(-c2ccc(Cl)cc2)c2nc(-c3ccc(Cl)cc3)nc(C(N)=O)c21 ?
aSyn tox rescue: inactive

Results for Clc1cccc(-n2ncc3c(NCCCn4ccnc4)ncnc32)c1 ?
aSyn tox rescue: inactive

High-throughput results from PubChem BioAssay.
